According to PubChem BioAssay AID2221 (Broad Institute, 2009):
Out of some 290,000 compounds screened, about 2,200 (0.76%) were called active. The sample as a whole holds a higher share of actives than the screen did. Unmarked numbers belong to inactive results. Cut-off read from the data, not from the text of the source: active = inhibition above about 30%; inconclusive = no clear call, values can overlap the other calls; inactive = below that.

Target: Protein RecA (Mycobacterium tuberculosis (strain ATCC 25618 / H37Rv)) (UniProt P9WHJ3)
Sequence (P9WHJ3 whole entry, looked up): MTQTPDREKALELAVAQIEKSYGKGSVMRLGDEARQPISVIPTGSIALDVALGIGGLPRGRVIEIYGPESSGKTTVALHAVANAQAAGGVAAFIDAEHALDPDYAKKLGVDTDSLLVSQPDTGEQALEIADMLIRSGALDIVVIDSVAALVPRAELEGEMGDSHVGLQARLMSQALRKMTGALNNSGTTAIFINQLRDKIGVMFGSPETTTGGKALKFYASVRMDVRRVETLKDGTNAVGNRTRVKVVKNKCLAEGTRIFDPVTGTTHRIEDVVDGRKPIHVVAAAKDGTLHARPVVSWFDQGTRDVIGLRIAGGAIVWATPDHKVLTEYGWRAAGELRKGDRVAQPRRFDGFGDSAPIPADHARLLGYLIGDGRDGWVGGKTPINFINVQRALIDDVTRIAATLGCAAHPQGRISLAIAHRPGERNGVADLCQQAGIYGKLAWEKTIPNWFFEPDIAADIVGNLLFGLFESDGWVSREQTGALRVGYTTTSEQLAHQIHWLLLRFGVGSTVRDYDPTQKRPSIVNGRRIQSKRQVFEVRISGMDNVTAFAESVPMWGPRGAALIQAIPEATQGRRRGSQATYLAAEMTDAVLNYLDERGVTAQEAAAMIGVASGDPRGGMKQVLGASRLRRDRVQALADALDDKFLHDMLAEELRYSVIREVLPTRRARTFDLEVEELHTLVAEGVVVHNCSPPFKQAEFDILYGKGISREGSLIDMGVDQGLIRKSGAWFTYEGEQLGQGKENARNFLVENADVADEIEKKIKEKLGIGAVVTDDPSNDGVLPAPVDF
Assay: Mtb RecA intein splicing inhibitors, primary screen, biochemical, fluorescence, HTS (AID 2221);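 note: 0% = vehicle wells and 100% = reference inhibitor control wells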
Settings: cell-free RecA intein splicing, stronger effect = higher value, concentration not given here

SMILES | inhibition
Cc1ccccc1Cn1c(=O)[nH]c2ccccc21 | 3.55%
COc1cccc(NC(=O)CN(C)C(=O)c2ccccc2CCc2ccccc2)c1 | 5.79%
Cc1nn(C)cc1/C=C1\CCC/C(=C\c2cn(C)nc2C)C1=O | 1.91%
Cn1cc(CCC(=O)NC2CC2)c2ccccc21 | -0.418%
CN(c1ccc(OCC(=O)O)cc1)S(=O)(=O)c1ccc2ccccc2c1 | 1.36%
COc1ccc2c(c1)C(=C(C#N)C#N)C(=O)N2CCc1ccccc1 | 61.5% (active)
Cc1cccc(CS(=O)(=O)c2ncc(Cl)c(C(=O)Nc3ccc(F)cc3)n2)c1 | 31.6% (active)
N#CCc1c(C#N)c(N)nc(N2CCCC2)c1C#N | 0.638%
CCCc1[nH]nc2c1C(c1ccc(OC(=O)c3ccco3)cc1)C(C#N)=C(N)O2 (centres undefined) | 81.6% (active)
Cc1noc(C)c1C(=O)N1CCOCC1 | 1.19%
CC(C)C(NC(=O)C1CCC(C(C)(C)C)CC1)C(=O)NCCCN1CCCCC1 (centres undefined) | 0.406%
CCOc1c(OC)cc(C2C(C#N)=C(N)Oc3n[nH]c(-c4ccncc4)c32)cc1OC (centres undefined) | 23.1%
Cc1[nH][nH]c(=O)c1C(c1ccc2c(c1)OCO2)c1c(C)[nH][nH]c1=O | 97.8% (active)
CCOC(=O)CSc1nc(C)c(Oc2ccc(Cl)cc2Cl)c(=O)[nH]1 | 1.85%
CC12CCC(C(=O)N(c3cccc(Cl)c3)C1=O)C2(C)C (centres undefined) | 2.02%
COc1cc(/C=C2/C(=O)NN(c3cccc(Cl)c3)C2=O)cc(Br)c1O | 9.85%
CSCC[C@H](NC(=O)N1CCn2c1nc1ccccc12)C(=O)NC1CCCCC1 | 0.784%
CSc1nnc(NC(=O)c2nc(S(=O)(=O)Cc3ccc(C)cc3)ncc2Cl)s1 | 82.8% (active)
COc1ccccc1C1C(C#N)=C(N)Oc2c1c(-c1ccccc1)nn2-c1ccccc1 (centres undefined) | 35.8% (active)
COCCNC(=O)COc1ccc(N(C)S(=O)(=O)c2ccc3ccccc3c2)cc1 | 2.67%

SMILES | inhibition
CCOC(=O)C1=C(CC)OC(N)=C(C#N)C1c1ccc(F)cc1F (centres undefined) | -3.52%
O=C(CN1CCN(S(=O)(=O)c2ccc(Br)cc2)CC1)Nc1ccccc1C(=O)c1ccccc1 | -0.838%
Cc1ccc(Nc2cc(C)nc3c(C)ccc([N+](=O)[O-])c23)cc1 | 63.3% (active)
COC(=O)C(C)n1cnc2c(nnn2-c2ccc(F)cc2)c1=O (centres undefined) | -1.59%
CCc1ccccc1N(CC(=O)NCC1CCCO1)C(=O)CCC(=O)Nc1nccs1 (centres undefined) | -1.77%
C[C@]12C=CC(=O)C=C1CC[C@@H]1[C@@H]2C(=O)C[C@@]2(C)[C@H]1CC[C@]2(O)C(=O)CO | 1.39%
COc1ccc(-c2nnc(SCc3cccnc3)o2)cc1 | -3.4%
CSc1ccc(S(=O)(=O)NCC(=O)OCC(=O)NC2(C#N)CCCCC2)cc1[N+](=O)[O-] | 1.65%
CCOC(=O)CN1C(=O)C(=O)c2cc(C)ccc21 | 1.57%
CC(=O)C12CC(C)=C(C)CC1CC1C3CCC4=CC(=O)CCC4(C)C3CCC12C (centres undefined) | 36% (active)
N#Cc1c(N2CCCCC2)nc(N)c2c(N)nc(SCC(=O)O)cc12 | 61.1% (active)
Cn1c2ccccc2n2c(=O)c(=O)n(CC(=O)c3ccc(F)cc3)nc12 | -7.28%
O=C1C=CC(=O)N1c1ccc(N2CCCCC2)cc1 | 3.11%
CC1=NNC(=O)C1CCC(=O)N/N=C\c1ccc(Cl)c(Cl)c1 (centres undefined) | 0.906%
COc1cccc(OCCCN2CCCCCC2)c1 | -1.65%
CCOC(=O)Nc1sc(C(=O)N(C)C)c(C)c1C(=O)OCC | 1.54%
CCOC(=O)CSc1nnc(CNC(=O)c2cccs2)n1-c1cc(OC)ccc1OC | -0.643%
COc1ccc(-c2csc(Cc3nc(O)cs3)n2)cc1 | 8.96%
O=C(C1CCCN(S(=O)(=O)c2ccc([N+](=O)[O-])cc2)C1)N1CCCCC1 (centres undefined) | -2.27%
COc1ccc(COC(=O)NC(C(=O)O)c2ccccc2)cc1 (centres undefined) | -3.65%

SMILES | inhibition
Cc1cc(C)nc(Nc2cc([N+](=O)[O-])ccc2C)n1 | -2.26%
O=C(O)/C=C/C(=O)Nc1ccc(F)cc1F | 0.519%
CCOC(=O)c1c(C)[nH]c(C)c1S(=O)(=O)N(C)CC(=O)Nc1ccccc1C | -2.47%
CCc1ccc(C2C(C#N)=C(N)Oc3n[nH]c(CC(=O)OC)c32)cc1 (centres undefined) | 63.8% (active)
CCCc1nc2c([nH]1)C(c1cccnc1)C(C#N)=C(N)O2 (centres undefined) | -1.72%
COc1ccccc1-n1nnnc1S(=O)(=O)Cc1ccc(Cl)cc1 | 81.5% (active)
Cc1ccc(N(Cc2cc(=O)[nH]c3ccccc23)C(=O)CCl)cc1 | 69.5% (active)
Cc1csc(CN(C)C(=O)CC2C(=O)NCCN2CC(C)(C)C)n1 (centres undefined) | -5.7%
O=C(c1ccc[nH]c1=S)N1CCN(S(=O)(=O)c2ccc(Br)cc2Cl)CC1 | -3.23%
Cc1c(-c2ccccc2)nc(N)c(C#N)c1-c1cccs1 | -1.05%
C=CCN1C(=NC(=O)COc2ccccc2)SC2CS(=O)(=O)CC21 (centres undefined) | -0.786%
CN(C)c1ccc(C=NCCc2ccc(S(N)(=O)=O)cc2)cc1 | -4.96%
C/C(=N\NC(=O)COc1ccc(C)cc1[N+](=O)[O-])c1ccc2c(c1)OCCO2 | 1.11%
CCn1nnnc1SCC(=O)Nc1ccc(N(C)C)cc1 | -2.84%
COCCCC1CCN(C(=O)C2CCC(=O)N(C3CCCCCC3)C2)CC1 (centres undefined) | -0.89%
CCOC(=O)N1CCN(C(c2cccnc2)c2ccc3cccnc3c2O)CC1 (centres undefined) | 9.76%
COCc1cc(C)n(CC(=O)NCC2CCCO2)c(=O)c1C#N (centres undefined) | -0.67%
CC(CO)(CO)NC(=O)c1ccc(=O)[nH]n1 | 0.0563%
COc1ccc(NC(=O)c2cc(-c3cc(OC)c(OC)c(OC)c3)nc3ccccc23)c(OC)c1 | 10.4%
